The whole screen tested about 2,300 compounds, of which about 20 (0.9%) were called active. This is one part of a sample in which actives are shown more often than they occur.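 Rule for the calls: active = mean activation across replicates above 26.72%, the hit cutoff set for this confirmation screen; inactive = the rest.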
These compounds were tested against G-protein coupled receptor 151 (Homo sapiens) (UniProt Q8TDV0) (assay: GPR151 activators, triplicate retest, confirmation, cell-based, PathHunter beta-arrestin, luminescence, set 2 (AID 1508608;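 note: 0% = plate median of compound wells and 100% = EA reagent high control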)). Details: GPR151 PathHunter beta-arrestin cells, 90 min, at 11.2 µM, stronger effect = higher value, 100% = signal from added EA reagent.
Sequence of G-protein coupled receptor 151 (Homo sapiens) (Q8TDV0 whole entry, looked up): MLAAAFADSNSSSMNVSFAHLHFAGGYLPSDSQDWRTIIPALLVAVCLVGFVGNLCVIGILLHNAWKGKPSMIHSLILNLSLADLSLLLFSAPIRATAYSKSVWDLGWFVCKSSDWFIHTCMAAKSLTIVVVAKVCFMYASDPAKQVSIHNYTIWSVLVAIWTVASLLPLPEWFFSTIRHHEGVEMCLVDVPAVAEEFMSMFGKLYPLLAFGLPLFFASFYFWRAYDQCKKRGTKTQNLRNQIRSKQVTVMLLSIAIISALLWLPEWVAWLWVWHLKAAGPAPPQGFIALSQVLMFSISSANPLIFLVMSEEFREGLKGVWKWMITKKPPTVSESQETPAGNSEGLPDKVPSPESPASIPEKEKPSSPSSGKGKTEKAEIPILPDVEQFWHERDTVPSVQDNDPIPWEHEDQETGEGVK
With `CCn1c(=S)sc2c(=O)[nH]c(C)nc21` the activation was -7.13% (inactive). `CCCc1[nH]n(-c2ccc(F)cc2)c(=O)c1C=Nc1ccc(OCC)cc1` was tested, and the activation was -1.39% (inactive). With `CCOc1ccc(-c2ccc(/C=C3/C(=N)N4C=C(C)SC4=NC3=O)o2)c([N+](=O)[O-])c1` the activation was -0.37% (inactive). With `O=C(NCCCN1CCCC1)C(=O)Nc1ccc2nc3n(c(=O)c2c1)CCCCC3` the activation was -2.06% (inactive). `O=C(NCC1CCC2(CCN(C(=O)Cc3cccc(F)c3)CC2)O1)c1ccccc1F` (configuration not stated) was tested, and the activation was 0.36% (inactive). For `CC1=NN(c2ccccc2)C(=O)/C1=C\c1ccc([N+](=O)[O-])cc1`, the activation was -3.53% (inactive). `CCOc1ccc(C(=O)Nc2nc(-c3ccc(CC)cc3)cs2)cc1` was tested, and the activation was 4.71% (inactive). `COc1ccc(OC)c(S(=O)(=O)NCCc2csc(-c3cccnc3)n2)c1` was tested, and the activation was -1.44% (inactive). With `CCOC(=O)CCN(Cc1ccccc1F)S(=O)(=O)c1ccc([N+](=O)[O-])cc1` the activation was -3.3% (inactive). For `Cc1sc2c(c1C)c(=O)n(CCc1ccccc1)c(=O)n2CC(N)=O`, the activation was -0.97% (inactive). With `N/C(=N\OC(=O)CCCN1C(=O)c2ccccc2C1=O)c1ccccn1` the activation was 10.3% (inactive). `COc1ccc(CCN2C(=O)c3cccnc3C2=O)cc1OC` was tested, and the activation was 2.67% (inactive). In the case of `CCN(CC(=O)N1CCCCC1)S(=O)(=O)c1ccc(Cl)cc1`, the activation was -5.3% (inactive). In the case of `COc1ccc(-c2cc3ccc(OC(C)C(=O)O)cc3oc2=O)cc1` (configuration not stated), the activation was -10.8% (inactive). In the case of `COc1cccc(Nc2nc(Nc3cc(C)ccc3C)nc(N3CCOCC3)n2)c1`, the activation was 8.14% (inactive). `O=c1ccc(=O)n(CN(c2ccccc2)c2ccccc2)[nH]1` was tested, and the activation was 4.24% (inactive). With `CCOC(=O)C1=C(C)N=c2s/c(=C\c3cc([N+](=O)[O-])ccc3N3CCOCC3)c(=O)n2C1c1ccc(OC)c(OC)c1` (configuration not stated) the activation was 0.23% (inactive). `O=C(CSc1nnc(Cc2cc(=O)[nH]c(=O)[nH]2)n1-c1ccccc1)NC1CCCC1` was tested, and the activation was 2.56% (inactive). In the case of `O=c1c2sc3ccccc3c2n(CCN2CCOCC2)c(=O)n1Cc1ccccn1`, the activation was 1.89% (inactive). `COc1ccc(CCNc2ncnc3c2oc2ccccc23)cc1OC` was tested, and the activation was 44.3% (active). `c1ccc(Oc2nc(NC3CC3)c3ncn(-c4ccsc4)c3n2)cc1` was tested, and the activation was 38.7% (active). In the case of `Nc1ccccc1-c1nnn(CC(=O)Nc2ccc(Cl)cc2)n1`, the activation was -3.19% (inactive). For `O=C(O)c1ccc(Sc2ccc(Br)cc2)c([N+](=O)[O-])c1`, the activation was -1.52% (inactive). In the case of `CCOC(=O)c1ccc(CN(Cc2c(Cl)cccc2Cl)S(=O)(=O)c2cccc([N+](=O)[O-])c2)cc1`, the activation was 0.8% (inactive). `Cc1cccc(-c2nc3ccccc3c(=O)n2Cc2ccccc2C)c1` was tested, and the activation was 1.61% (inactive). In the case of `N/C(=N\c1nc(=O)c2ccccc2s1)NC(=O)c1cccc(Br)c1`, the activation was 0.6% (inactive). In the case of `COc1ccc(S(=O)(=O)NC(N)=NCCc2ccccc2OC)cc1`, the activation was 0.59% (inactive). `Cc1cccc(C2c3[nH]c4ccccc4c3CCN2C(=O)CCN2CCCCO2)n1` (configuration not stated) was tested, and the activation was 2.25% (inactive). `CC(=O)Cc1nsc(Nc2ccc(C)c(Cl)c2)n1` was tested, and the activation was 3.54% (inactive). `Cc1ccc(-c2[nH]c(=S)[nH]c(=O)c2C#N)cc1` was tested, and the activation was -2.95% (inactive). For `Clc1nc(NCc2ccccc2)c2ncn(-c3ccccc3)c2n1`, the activation was -0.22% (inactive). For `COc1cc(/C=C/c2[nH]c(=O)[nH]c(=O)c2[N+](=O)[O-])ccc1OC(C)C`, the activation was -3.99% (inactive). In the case of `CCCCNC(=O)c1ccc2c(c1)ncn2-c1cc(OC)c(OC)c(OC)c1`, the activation was 3.91% (inactive). In the case of `CCOc1ccc(/C=N/NC(=O)c2ccccc2OC(C)C)cc1O`, the activation was -4.49% (inactive). `CCN(c1ccccc1)c1ncnc2c1cnn2-c1ccc(Cl)cc1` was tested, and the activation was 5.9% (inactive). For `CCOC(=O)c1cnc2c(OC)cccc2c1NC1CCCCCC1`, the activation was 18.4% (inactive). In the case of `O=C(CCCn1c2ccccc2c(=O)c2ccccc21)Nc1cccc(Cl)c1`, the activation was 6.83% (inactive). In the case of `O=C(Nc1ccc(F)cc1)N1CCN(c2ccc3nnc(-c4ccc(F)cc4)n3n2)CC1`, the activation was -0.4% (inactive). With `CC(=O)n1nc(-c2ccco2)nc1SCc1ccccc1` the activation was 2.59% (inactive). For `O=C(Nc1cc(C(F)(F)F)ccc1Cl)c1ccc(C(=O)C(=O)c2ccccc2)cc1`, the activation was -1.66% (inactive). With `CCC(C)NC(=O)c1cc2c(=O)oc3ccccc3c2s1` (configuration not stated) the activation was 1.06% (inactive). In the case of `CC(=O)c1ccc(N2C(=O)c3ccc(Oc4ccc([N+](=O)[O-])cc4[N+](=O)[O-])cc3C2=O)cc1`, the activation was -8.73% (inactive). In the case of `CCC(C)NC(=O)C1CCN(S(=O)(=O)N2CCOCC2)CC1` (configuration not stated), the activation was 7.37% (inactive). For `CCC1CN(CCNC(=O)c2scc3c2OCCO3)Cc2cc(OC)ccc2O1` (configuration not stated), the activation was 6.33% (inactive). With `CC1=C(C(=O)OCC(C)C)C(c2ccc(Cl)cc2Cl)NC(=O)N1` (configuration not stated) the activation was 1.8% (inactive). `O=C(CCC(=O)Nc1cc(C(F)(F)F)ccc1Cl)N/N=C\c1ccccc1O` was tested, and the activation was -2.79% (inactive). With `Cc1ccc(-c2nnc(SCC(=O)NCc3ccccc3Cl)nc2-c2ccc(C)cc2)cc1` the activation was -2.15% (inactive). In the case of `COc1ccc(-c2nc(Nc3ccc(C)c(Cl)c3)c3ccccc3n2)cc1OC`, the activation was 12.1% (inactive). For `CCCCOC(=O)N1CCOCCOCCN(C(=O)OCCCC)CCOCCOCC1`, the activation was -4.43% (inactive). `O=C(NCCC12CC3CC(CC(C3)C1)C2)c1cc([N+](=O)[O-])ccc1N1CCOCC1` was tested, and the activation was 6.89% (inactive). For `CC(C)C(NS(=O)(=O)c1cccc2nsnc12)C(=O)NC1CCCC1` (configuration not stated), the activation was -3.04% (inactive). For `COc1ccc(-c2nc(-c3ccc(NC(=O)c4ccc(Br)o4)cc3)no2)cc1OC`, the activation was 7.05% (inactive). With `N=C(N)SCc1csc2c1CCCC2` the activation was 1.33% (inactive). For `O=C(Nc1nc(-c2ccc(I)cc2)cs1)c1ccc(Cl)s1`, the activation was 4.72% (inactive). `CCOC(=O)C1=NN=C2C(=O)N(c3ccccc3)C(=O)C12` (configuration not stated) was tested, and the activation was 0.79% (inactive). `CCOC(=O)C1=C(C)N=c2s/c(=C\c3cc(C)n(-c4ccc(C(=O)OCC)cc4)c3C)c(=O)n2C1c1ccc(OC)c(OC)c1` (configuration not stated) was tested, and the activation was 1.8% (inactive). `CC1CCCN(C(=O)C(=O)N2CCCC(C)C2)C1` (configuration not stated) was tested, and the activation was 3.28% (inactive). `O=C1OC(c2ccc(Br)cc2)=N/C1=C\c1ccc(Br)cc1` was tested, and the activation was 0.61% (inactive). For `COc1ccc(C(=O)NCC2CCCN2S(=O)(=O)c2cccs2)cc1OC` (configuration not stated), the activation was -1.78% (inactive). For `CC(=O)NCC(=O)N1CCC(c2nc(-c3ccncc3)ncc2-c2cccc(C)c2)CC1`, the activation was 0.35% (inactive). With `Cc1ccc2nc(NC(=O)CCCN3C(=S)NC(C)(C)CC3C)sc2c1` (configuration not stated) the activation was 2.74% (inactive). In the case of `CC(C)C[C@H]1NC(=O)[C@H]2CN(C(=O)c3cccc(Cl)c3)CCN2C1=O`, the activation was -3.06% (inactive). In the case of `Cc1ccc(S(=O)(=O)N(CC(=O)N2CCOCC2)CC(=O)N2CCOCC2)cc1`, the activation was 7.51% (inactive). With `COc1ccc(/C=N/NC(=O)COc2c(OC)cc([N+](=O)[O-])cc2[N+](=O)[O-])c(O)c1` the activation was -9.14% (inactive). `CCCc1cc(=O)n2[nH]c(NCc3cccc(OC)c3)nc2n1` was tested, and the activation was -0.18% (inactive). `CSc1ncc(Cl)c(C(=O)Nc2nc3ccc(S(C)(=O)=O)cc3s2)n1` was tested, and the activation was -3.08% (inactive). `Cc1ccc(CN2CCN(Cc3ccc4cc(F)ccc4n3)CC2CCO)o1` (configuration not stated) was tested, and the activation was 4.51% (inactive). In the case of `CC(C)c1ccc(/C=N\NC(=O)Cn2c(-c3nonc3N)nc3ccccc32)cc1`, the activation was 0.86% (inactive). With `O=C(CCNS(=O)(=O)c1ccc2[nH]c(=O)ccc2c1)N1CCC(N2CCCCC2)CC1` the activation was -4.32% (inactive). `COC(=O)c1c(NC(=O)COc2cccc(C(F)(F)F)c2)sc2c1CCCC2` was tested, and the activation was -0.94% (inactive). In the case of `CC1CC(C)CN(C(=O)c2ccc(NCc3cccs3)c(S(=O)(=O)Nc3cc(F)ccc3F)c2)C1` (configuration not stated), the activation was 3.31% (inactive). In the case of `CCN(CC)C(=O)CN(c1ccccc1)S(=O)(=O)c1ccc(C)cc1`, the activation was 4.39% (inactive). With `CCCCc1ccc(C2=N/C(=C\c3ccc(F)cc3)C(=O)N2c2ccc(Cl)cc2C)cc1` the activation was -6.96% (inactive). In the case of `O=C(Cn1c(=O)n(Cc2ccccc2Cl)c(=O)c2cccnc21)Nc1ccc(F)cc1`, the activation was -1.3% (inactive). With `COc1ccc(/C=C\C23N(Cc4ccccc4)C(=O)CN2c2ccccc2C3(C)C)cc1` (configuration not stated) the activation was -0.33% (inactive). `C=C(CC(NP(=O)(OCC)OCC)(C(=O)OC)C(F)(F)F)c1ccccc1` (configuration not stated) was tested, and the activation was 1.36% (inactive). With `NC(=O)C1CCN(S(=O)(=O)c2ccc3c(c2)OCC(=O)N3)CC1` the activation was -1.83% (inactive). `CCCOc1ccc(C2C3=C(CC(C)(C)CC3=O)N(CC(=O)O)C3=C2C(=O)CC(C)(C)C3)cc1OCC` was tested, and the activation was 4.15% (inactive). In the case of `CN1CCN(c2cc(-c3cn[nH]c3)ccc2NC(=O)Cc2cccc(Cl)c2)CC1`, the activation was 35.5% (active). For `Cc1ccc(-c2nc3ncccn3c2NC2CCCCC2)o1`, the activation was -5.26% (inactive). In the case of `CCN(CC)CCNC(=O)CNC(=O)c1nn(-c2ccc(OC)cc2OC)c(=O)c2ccccc12`, the activation was -4.28% (inactive). In the case of `Cc1cccc(N(CCCN2C(=O)c3cccc4cccc(c34)C2=O)C(=O)c2cccs2)c1`, the activation was 2.61% (inactive). With `CCOc1ccc(NC(=O)CN2CCN(CC(=O)Nc3ccc(N(C)C)cc3)CC2)cc1` the activation was -2.91% (inactive). In the case of `CC(C)c1ccc(Cn2ccc3c4c(N)nc(NC5CC5)nc4ccc32)cc1`, the activation was 104% (active). In the case of `CCN(CC)CCNC1=CC(=O)OC12CCCCC2`, the activation was -1.78% (inactive). For `CC1CCCCC1NS(=O)(=O)c1ccc2c(c1)CCN2C(=O)C1CC1` (configuration not stated), the activation was -8.17% (inactive). With `FC(F)(F)c1nc(Nc2ccccc2Cl)sc1-c1ccccc1` the activation was 4.88% (inactive).

Source: PubChem BioAssay AID1508608 (The Scripps Research Institute Molecular Screening Center, 2020)
